Screens from PubChem BioAssay.
Jurkat NFkB inh – lowers PMA/ionomycin-induced NF-kB signal in Jurkat cells; PMA/ionomycin-induced NF-kB luciferase reporter, luminescence; inhibition, % at 4 µM; hit rate 0.53% among 330,000; AID 435003; in the data active = inhibition above about 50%
Mdm2-MdmX inh – disrupts the human Mdm2-MdmX interaction; O15151+Q00987; SaOS-2 split-luciferase Mdm2/MdmX complementation, luminescence; inhibition, % at 8 µM; hit rate 3% among 330,000; AID 485346;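 active = inhibition of at least 50% at 8 µM in the primary screen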
Target sequence (O15151 whole entry, looked up): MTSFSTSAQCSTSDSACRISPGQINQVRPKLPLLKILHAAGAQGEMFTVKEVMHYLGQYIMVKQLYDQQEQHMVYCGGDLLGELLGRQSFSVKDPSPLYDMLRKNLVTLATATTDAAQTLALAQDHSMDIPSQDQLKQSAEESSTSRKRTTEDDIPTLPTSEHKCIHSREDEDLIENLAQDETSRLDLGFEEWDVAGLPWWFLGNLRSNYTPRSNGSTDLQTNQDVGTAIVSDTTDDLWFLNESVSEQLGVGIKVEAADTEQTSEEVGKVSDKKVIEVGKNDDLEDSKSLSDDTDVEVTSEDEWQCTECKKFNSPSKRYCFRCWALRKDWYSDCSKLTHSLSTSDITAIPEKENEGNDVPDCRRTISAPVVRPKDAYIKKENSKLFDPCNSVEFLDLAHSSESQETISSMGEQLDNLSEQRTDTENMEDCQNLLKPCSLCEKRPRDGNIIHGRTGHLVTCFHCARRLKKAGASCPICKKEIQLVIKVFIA
Target sequence (Q00987 whole entry, looked up): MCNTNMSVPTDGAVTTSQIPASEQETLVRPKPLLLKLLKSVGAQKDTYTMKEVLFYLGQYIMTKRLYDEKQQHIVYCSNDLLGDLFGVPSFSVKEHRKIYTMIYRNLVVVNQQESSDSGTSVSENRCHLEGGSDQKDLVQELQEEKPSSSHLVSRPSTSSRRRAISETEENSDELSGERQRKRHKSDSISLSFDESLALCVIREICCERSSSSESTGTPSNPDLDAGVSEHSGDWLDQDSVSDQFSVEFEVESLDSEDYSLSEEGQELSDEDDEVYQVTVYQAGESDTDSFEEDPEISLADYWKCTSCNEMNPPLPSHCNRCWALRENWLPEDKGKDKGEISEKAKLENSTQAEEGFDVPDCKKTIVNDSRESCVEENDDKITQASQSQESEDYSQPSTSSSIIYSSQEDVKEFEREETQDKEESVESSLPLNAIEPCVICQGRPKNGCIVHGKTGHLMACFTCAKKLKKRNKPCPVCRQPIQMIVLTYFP
697 NFkB inh – lowers PMA/ionomycin-induced NF-kB signal in 697 B cells. 697 B-cell NF-kB luciferase reporter, 16 h. inhibition, % at 4 µM. hit rate 0.33% among 330,000; in the data active = inhibition above about 35%
Shn3 inh set2 – reduces Shn3 3'UTR luciferase signal in osteoblasts; inhibition, % at 12.5 µM; Clone20 osteoblast Shn3 3'UTR firefly luciferase, 24 h; hit rate 0.52% among 360,000;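 active = mean inhibition of at least 75% with every replicate also reaching 75%; inconclusive = mean inhibition at least 75% but some replicate below; inactive = mean inhibition below 75%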;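 also: 0% = median of neutral control wells and 100% = pilot-screen positive control compound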
Gli-Sufu antag – blocks Gli-Sufu signaling in a luciferase reporter | Sufu-KO-LIGHT fibroblasts, Gli luciferase reporter luminescence | inhibition, % at 5 µM | hit rate 0.74% among 340,000;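 active = inhibition above about 55%, limit read from the data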;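 also: 0% = DMSO-treated cells and 100% = wells with medium but no cells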
Jurkat NFkB conf – lowers PMA/ionomycin-induced NF-kB signal in Jurkat cells; inhibition, % at 4 µM; AID 435020; Jurkat NF-kB luciferase, 16 h; shares compounds with Jurkat NFkB inh; hit rate 27% among 2,700;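 active = inhibition reaching about 45% at 4 µM in either replicate, limit read from the data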;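 also: plate controls were PMA/ionomycin stimulated DMSO wells for no effect and unstimulated DMSO wells for full effect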
* hit, by the source's call; u = inconclusive; x = not tested or not shown. An excerpt weighted towards active compounds, which were near 3.8% of everything screened.

SMILES	Jurkat NFkB inh	Mdm2-MdmX inh	697 NFkB inh	Shn3 inh set2	Gli-Sufu antag	Jurkat NFkB conf
CC(C)CCN1C(Nc2ccccc2)=NC[C@@H]1C	-11.9	8.2	-24.2	-6.9	4.7	x
CCOC(=O)c1[nH]c(C)c(C(=O)N2CCN(c3ccccc3)CC2)c1C	9.0	-18.6	29.4	-5.6	7.4	x
Cc1ccc(S(=O)(=O)CCC(=O)N(CCN2CCOCC2)c2nc3ccccc3s2)cc1	-59.3	-17.6	-31.1	-56.8	-37.0	x
COc1ccc(C2=NOC(C(=O)NCc3cccs3)C2)cc1OC (centres undefined)	50.2*	44.7	-98.8	x	-2.7	43.8
CCCC(=O)NC(c1ccc(OC)c(OC)c1)c1c(O)ccc2ccccc12 (centres undefined)	-18.4	18.9	15.9	0.0	4.1	x
C/C(=N\NC(=O)c1cccc(N/N=C(\C)c2ccccc2)c1)c1ccccc1	x	x	x	-14.3	-48.9	x
Cc1ccc(NS(=O)(=O)c2ccc(C(=O)NC3CCN(Cc4ccccc4)CC3)cc2)cc1	57.1*	34.8	15.5	84.9*	15.3	58.8*
CCSc1nc2nccnc2c(=O)[nH]1	x	x	x	-3.6	2.9	x
Cc1ccccc1C=Nc1ccccc1C(N)=O	53.8*	41.9	2.0	-3.5	-2.5	11.2
CCc1ccc(/C=C2\SC(=S)N(CCCC(=O)Nc3cc(C)on3)C2=O)cc1	x	x	x	64.9	x	x
Cc1ccsc1/C=C/c1ccc2ccccc2n1	-164.6	-90.1	-161.6	7.6	-50.9	-105.1
Cc1cc(C)c(NC(=O)CNC(=O)COC(=O)CN2C(=O)NC3(CCCC3)C2=O)c(C)c1	-11.9	9.7	3.6	-3.9	-2.7	x
COc1ccc(C(=O)N/N=C/c2c[nH]c3ccccc23)cc1	-52.2	-3.7	-61.6	-16.1	-35.5	x
CN(C)c1cc[n+](CC(=O)Nc2ccc(Oc3ccccc3)cc2)cc1	85.0*	45.0	-13.8	-19.1	23.2	36.0
CC(=O)Nc1cccc(NC(=O)c2csc(C)c2)c1	-3.9	-2.4	5.8	-5.8	-1.5	x
CC1CCN(C2=NC(=O)/C(=C/c3ccccc3F)S2)CC1	-2.9	44.0	-69.0	-19.1	11.6	x
O=c1oc(C2(O)CCCCC2)cc2ccccc12	-4.9	7.7	3.1	12.5	4.0	x
COC(=O)Cc1ccc2sc(-c3ccccc3)nc2c1	-156.4	-238.6	-93.3	-11.7	-77.3	-98.8
COc1ccc(C(=O)NCC(c2ccco2)N2CCc3ccccc32)cc1 (centres undefined)	63.4*	49.5	-64.8	18.9	18.9	23.1
O=C(/C=C/Nc1cccc([N+](=O)[O-])c1)c1cccs1	-157.6	-141.5	-119.8	-102.4	-9.7	-79.3
Cc1nn(-c2ccccc2)c(N2CCCC2)c1/C=C1\N=C(c2ccc(OC(C)C)cc2)OC1=O	-11.0	-7.0	0.0	-4.5	-2.0	x
O=C(Nc1ccccc1)c1cc(-c2ccccc2Cl)no1	-171.6	-89.1	-0.2	-64.4	-7.9	-41.3
Cc1ccc2c(c1)N(C(=O)CSc1nncn1C)C(C)(C)c1ssc(=S)c1-2	53.2*	2.8	-0.6	0.4	5.7	-30.6
CC(=O)Nc1ccc(S(=O)(=O)Nc2cccc3cccnc23)cc1	6.8	17.8	3.8	-7.9	-4.5	x
O=C(Nc1nc2ccccc2[nH]1)c1cccc(Cl)c1	-159.8	-171.3	-235.3	-66.0	-81.9	-122.6
SMILES	Jurkat NFkB inh	Mdm2-MdmX inh	697 NFkB inh	Shn3 inh set2	Gli-Sufu antag	Jurkat NFkB conf
Cc1ccc(C(=O)CCNc2ccc(Br)cc2)o1	-50.7	-29.7	-75.9	-19.5	-53.7	x
COC(=O)c1ccc(Oc2cc(C)nc(SC)n2)cc1	55.5*	38.8	-48.0	-9.6	0.0	42.3
CCOc1ccc(NC(=O)C2CCN(C(=O)C3CC(=O)N(c4ccc(C)cc4)C3)CC2)cc1 (centres undefined)	0.9	-8.3	9.3	9.7	17.4	x
CC(C)C1COC(c2cccc3ccccc23)=N1 (centres undefined)	-158.7	-121.6	-193.4	-125.7	-39.5	-40.2
O=C(NC1CCN(S(=O)(=O)c2cccc([N+](=O)[O-])c2)CC1)C1CCCCC1	-8.5	-13.5	0.3	7.6	-16.3	x
Cc1cnc(NC(=O)COc2ccc3c(c2)CCC3)s1	-151.9	26.0	-12.5	-77.6	-115.2	-87.2
Cc1ccn2cc(-c3cccc([N+](=O)[O-])c3)nc2c1	-166.2	-52.5	-189.7	-56.7	-82.3	-94.9
COc1cc(C(=O)N/N=C(\C)c2ccc3c(c2)OCO3)cc(OC)c1OC	52.3*	49.9	-25.9	-9.5	6.1	2.0
CC(=O)NC(c1ccco1)c1cc(Cl)c2ccccc2c1O (centres undefined)	-2.8	-16.5	-5.3	-14.4	1.8	x
COc1ccc(Nc2cc(Nc3cccc(OC)c3)ncn2)cc1	-39.7	13.5	-48.1	-10.1	-50.0	x
